Molecules are shown by their SMILES. About 83,000 compounds went through this panel and 20% of them were active in at least one assay; those are over-represented in the sample as a whole.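 Interpretation: 100, growth as untreated; towards 0, rising growth inhibition; 0, no net growth; 0 to -100, cell death. Compounds scoring below 10 were considered active.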 Unmarked numbers belong to inactive results. Activity calls are given as the source filed them.

Among the test systems are NCI-H23 lung; NCI-H226 lung; NCI-H322M lung; HOP-62 NSCLC; NCI-H460 lung; HOP-92 NSCLC; NCI-H522 lung; A549/ATCC NSCLC; 786-0 renal; COLO 205 colon; DU-145 prostate; K-562 leukemia; MALME-3M melanoma; MDA-MB-231 breast; RXF 393 renal; SF-268 CNS; SF-295 CNS; SF-539 CNS; UACC-257 melanoma; M14 melanoma.
Holding throughout (test): NCI-60 one-dose screen, 48 h (100 = growth as untreated, 0 = no growth, -100 = all killed)
What all share (conditions): 10 µM unless noted

As to `Cc1ccc(C2=Nc3c(N)ncnc3NC(c3cccc(Nc4ccnc5cc(C(F)(F)F)ccc45)c3)C2)cc1` (stereo not given), the growth is 44.3% in the assay on NCI-H23 lung; 59.8% with NCI-H226 lung; 67.2% in the assay on NCI-H322M lung; 41.1% in the assay on HOP-62 NSCLC; 21.2% with NCI-H460 lung; 2.86% (active) in the assay with HOP-92 NSCLC. The growth in the assay on NCI-H522 lung was 30.6%; in the assay on A549/ATCC NSCLC, 24.6%; in the assay on 786-0 renal, 42.6%; in the assay on COLO 205 colon, 9.89% (active); in the assay with DU-145 prostate, 64.9%; in the assay on K-562 leukemia it was 5.65% (active). For the same compound, the growth is 35.3% in the assay with MALME-3M melanoma; 29.6% in the assay with MDA-MB-231 breast; 0.783% (active) with RXF 393 renal; 40.1% with SF-268 CNS; 25% with SF-295 CNS; 56.1% with SF-539 CNS. In addition, the growth with UACC-257 melanoma was 51.7%; in the assay with M14 melanoma, 16%.

`CC(C)c1ccc(C(=O)Nc2sc3c(c2C(N)=O)CCC(=O)C3)cc1`: the growth with NCI-H23 lung is -7.38% (active); with NCI-H226 lung, 50.9%; with NCI-H322M lung, 69.4%; in the assay on HOP-62 NSCLC, 26.2%; with NCI-H460 lung it was 1.37% (active); in the assay with HOP-92 NSCLC, -32% (active). For the same compound, the growth was -55.8% (active) in the assay with NCI-H522 lung; 16.8% in the assay on A549/ATCC NSCLC; 19.7% with 786-0 renal; -43.6% (active) in the assay on COLO 205 colon; 31.2% with DU-145 prostate; 1.14% (active) in the assay with K-562 leukemia. Moreover, the growth in the assay with MALME-3M melanoma was -23.8% (active); with MDA-MB-231 breast, -54.4% (active); in the assay with RXF 393 renal, -7.12% (active); in the assay with SF-268 CNS it was 17.8%; in the assay on SF-295 CNS, -3.53% (active); with SF-539 CNS, -68.8% (active). The growth with UACC-257 melanoma is -11.8% (active); in the assay on M14 melanoma it was -55.6% (active).

In the case of `COc1ccc(-c2nn(-c3cccc(Cl)c3)cc2-c2cc(-c3ccc(Br)cc3)nc(N)n2)cc1`, the growth in the assay on NCI-H23 lung was 87.3%; with NCI-H226 lung, 86%; in the assay on NCI-H322M lung it was 80.4%; in the assay with HOP-62 NSCLC, 88%; in the assay on NCI-H460 lung it was 93.9%; in the assay with HOP-92 NSCLC, 91%. The growth is 68.3% in the assay with NCI-H522 lung; 81.2% in the assay with A549/ATCC NSCLC; 88.1% in the assay on 786-0 renal; 102% with COLO 205 colon; 107% in the assay on DU-145 prostate; 94.2% in the assay on K-562 leukemia. For the same compound, the growth with MALME-3M melanoma was 102%; in the assay with MDA-MB-231 breast, 81.9%; with RXF 393 renal, 111%; in the assay with SF-268 CNS it was 101%; in the assay with SF-295 CNS, 99.1%; with SF-539 CNS, 103%. The growth is 104% in the assay with UACC-257 melanoma and 92.8% in the assay with M14 melanoma.

Regarding `C=CCn1c(C)nc2ccc(Nc3nc(Nc4ccc5nc(C)n(CC=C)c5c4)c4ccccc4n3)cc21`, the growth is 32.8% with NCI-H23 lung; 67.4% in the assay with NCI-H226 lung; -13.4% (active) with NCI-H322M lung; -61.5% (active) in the assay with HOP-62 NSCLC; -69.5% (active) in the assay on NCI-H460 lung; 43.2% in the assay on HOP-92 NSCLC. In addition, the growth with NCI-H522 lung is -90.7% (active); in the assay with A549/ATCC NSCLC, -83.1% (active); in the assay with 786-0 renal it was -93.8% (active); in the assay with COLO 205 colon, -92.3% (active); with DU-145 prostate, -67.6% (active); with K-562 leukemia it was -43.5% (active). In addition, the growth with MALME-3M melanoma is -78.9% (active); with MDA-MB-231 breast, -78.8% (active); in the assay with RXF 393 renal, -80.7% (active); in the assay on SF-268 CNS, -32.4% (active); in the assay on SF-295 CNS, -67.5% (active); in the assay on SF-539 CNS, -93.8% (active). In addition, the growth in the assay with UACC-257 melanoma was -87.6% (active); in the assay with M14 melanoma, -88.4% (active).

For the compound `Fc1cc2c(cc1Cl)N(c1ncnc3ccc(-c4ccc5n[nH]nc5c4)cc13)CC2`, the growth in the assay on NCI-H23 lung is 79.6%; in the assay on NCI-H226 lung, 88.1%; with NCI-H322M lung it was 54.5%; in the assay with HOP-62 NSCLC, 72.3%; with NCI-H460 lung, 97.1%; with HOP-92 NSCLC it was 31.5%. For the same compound, the growth is 67.3% with NCI-H522 lung; 77.5% in the assay with A549/ATCC NSCLC; 78.6% with 786-0 renal; 109% in the assay with COLO 205 colon; 67.1% with DU-145 prostate; 88.2% in the assay on K-562 leukemia. For the same compound, the growth in the assay on MALME-3M melanoma was 88.8%; in the assay with MDA-MB-231 breast, 72.8%; in the assay on RXF 393 renal, 78.7%; in the assay with SF-268 CNS, 69.5%; in the assay with SF-295 CNS it was 91.7%; in the assay on SF-539 CNS, 78.9%. For the same compound, the growth is 96% in the assay on UACC-257 melanoma and 94.8% in the assay with M14 melanoma.

As for `CCN1C(=S)N(c2ccccc2)C2C1NN=c1s/c(=C3\C(=O)N(C(C)C)c4ccccc43)c(=O)n12` (stereo not given), the growth in the assay on NCI-H23 lung was 75.4%; in the assay with NCI-H226 lung it was 66.7%; in the assay on NCI-H322M lung, 82.8%; in the assay with HOP-62 NSCLC, 73.4%; in the assay with NCI-H460 lung it was 47.8%; in the assay with HOP-92 NSCLC, 100%. For the same compound, the growth is 78.6% in the assay on NCI-H522 lung; 57.8% in the assay on A549/ATCC NSCLC; 93.7% with 786-0 renal; 89.4% in the assay on COLO 205 colon; 58% with DU-145 prostate; 87.2% in the assay with K-562 leukemia. For the same compound, the growth is 60.7% with MALME-3M melanoma; 36.5% in the assay with MDA-MB-231 breast; 107% in the assay with RXF 393 renal; 95.8% with SF-268 CNS; 98.9% in the assay with SF-295 CNS; 10.4% in the assay with SF-539 CNS. The growth is 92.7% in the assay with UACC-257 melanoma and 81.8% in the assay on M14 melanoma.

With `C[PH+](c1nc2ccccc2nc1[PH+](C)C(C)(C)C)C(C)(C)C.C[PH+](c1nc2ccccc2nc1[PH+](C)C(C)(C)C)C(C)(C)C.[Au+].[Cl-]` (stereo not given), the growth is -90.2% (active) in the assay with NCI-H23 lung; -60.4% (active) with NCI-H226 lung; -94% (active) with NCI-H322M lung; -94.3% (active) in the assay on HOP-62 NSCLC; -85.5% (active) in the assay with NCI-H460 lung; -81.5% (active) in the assay with HOP-92 NSCLC. The growth with NCI-H522 lung was -88.7% (active); with A549/ATCC NSCLC, -73.8% (active); in the assay on 786-0 renal, -96.6% (active); in the assay on COLO 205 colon, -100% (active); in the assay on DU-145 prostate, -99.5% (active); in the assay with K-562 leukemia, 1.72% (active). In addition, the growth in the assay on MALME-3M melanoma is -67.1% (active); with MDA-MB-231 breast it was -90.3% (active); in the assay on RXF 393 renal, -87.9% (active); in the assay with SF-268 CNS, -91% (active); in the assay with SF-295 CNS, -88% (active); in the assay on SF-539 CNS, -91.6% (active). For the same compound, the growth is -88.3% (active) with UACC-257 melanoma and -100% (active) in the assay with M14 melanoma.
